According to PubChem BioAssay AID602292 (National Center for Advancing Translational Sciences (NCATS), 2012):
The whole screen tested about 1,300 compounds, of which about 380 (29%) were called active. About 37% were inconclusive and are not listed. Calls come from the whole dose curve; as a rule, active = well fitted inhibition curve with a large enough effect; inconclusive = small, poorly fitted or top-dose-only effect; inactive = flat fitted curve, though single readings scatter. The list shows a part of the results.
% is set by controls: 0 for no effect and ±100 for the full control effect; potency is the fitted concentration of half-maximal effect.
Note: nearly all actives have a fitted effect of over 80% in size.
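Throughout, for activity change, negative = inhibition: cells stimulated with TSH at EC80 of 4 nM during compound exposure; cAMP by competitive HTRF where cellular cAMP lowers the 665 nm FRET signal.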

What follows are molecules tested against Thyrotropin receptor (Homo sapiens) (UniProt P16473) (assay: qHTS for antagonists of the Thyroid Stimulation Hormone Receptor: Hit Validation in Primary Screen). Conditions: TSHR-expressing cells, cAMP antagonist mode; series mostly up to 58 µM; activity change, negative = inhibition: at the top concentration.
Thyrotropin receptor (Homo sapiens), sequence (P16473 whole entry, looked up): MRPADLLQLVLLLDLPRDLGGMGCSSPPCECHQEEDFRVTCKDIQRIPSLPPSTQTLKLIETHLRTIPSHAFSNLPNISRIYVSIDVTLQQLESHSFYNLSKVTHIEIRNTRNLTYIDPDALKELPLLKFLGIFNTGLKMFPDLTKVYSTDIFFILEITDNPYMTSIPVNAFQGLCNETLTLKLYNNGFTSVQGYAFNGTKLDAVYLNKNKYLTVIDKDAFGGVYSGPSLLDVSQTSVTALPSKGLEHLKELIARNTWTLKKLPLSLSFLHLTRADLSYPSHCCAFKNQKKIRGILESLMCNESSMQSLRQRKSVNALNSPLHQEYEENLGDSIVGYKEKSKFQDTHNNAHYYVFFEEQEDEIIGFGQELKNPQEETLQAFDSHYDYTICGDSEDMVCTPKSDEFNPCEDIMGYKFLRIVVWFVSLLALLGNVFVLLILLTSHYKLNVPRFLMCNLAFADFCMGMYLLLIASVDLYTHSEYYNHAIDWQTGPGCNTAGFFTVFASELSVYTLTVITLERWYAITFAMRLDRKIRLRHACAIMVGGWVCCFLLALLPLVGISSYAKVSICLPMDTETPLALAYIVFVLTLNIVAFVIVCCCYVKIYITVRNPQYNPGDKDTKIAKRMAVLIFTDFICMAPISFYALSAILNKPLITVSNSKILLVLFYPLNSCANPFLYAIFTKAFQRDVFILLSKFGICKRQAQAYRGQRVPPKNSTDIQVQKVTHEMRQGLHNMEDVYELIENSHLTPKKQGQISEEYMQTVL
Method in brief: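 Competitive HTRF detected cAMP in lysates of TSHR cells, read 30 minutes after antibody and d2 addition at room temperature. Before lysis, cells had 2 hours at 37 deg C with compound plus EC80 TSH, 4nM final.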
For `COc1ccc(OC)c(C2=NOC(C(=O)NCC3CCCO3)C2)c1` (stereo not drawn), the “activity change, negative = inhibition” value was -3.8% (inactive).
`Cc1ccccc1NC(=O)C1C2CCCCC21` (stereo not drawn) was tested, and the “activity change, negative = inhibition” value was -5.88% (inactive).
In the case of `CCN(C(=O)CN1C(=O)COc2ccc(S(=O)(=O)N3CCOCC3)cc21)c1ccc(OC)cc1`, the “activity change, negative = inhibition” value is reported as -2.48% (inactive).
In the case of `COC(=O)c1ccc(COc2cc(O)c3c(c2)OC(C)(C)CC3=O)cc1`, the Potency is reported as 30.1 µM (active).
In the case of `Cc1ccc(CN2C(=O)c3ccccc3Sc3ccc(C(=O)NCCN4CCOCC4)cc32)cc1`, the “activity change, negative = inhibition” value is reported as -8.21% (inactive).
In the case of `Cc1cc(C(=O)CCl)c(C)n1CCc1ccccc1`, the Potency is reported as 30.1 µM (active).
For `O=C(NC(Nc1nc2ccc([N+](=O)[O-])cc2s1)(C(F)(F)F)C(F)(F)F)c1ccccc1`, the Potency was 0.953 µM (active).
With `CC1CCCN(S(=O)(=O)c2csc(C(N)=O)c2)C1` (stereo not drawn) the “activity change, negative = inhibition” value was -8.21% (inactive).
For `O=C(N=C1SC2CS(=O)(=O)CC2N1c1ccc(F)cc1)C1CC1` (stereo not drawn), the “activity change, negative = inhibition” value was -2.68% (inactive).
`Cc1nc2ccccc2n1CCOc1ccccc1` was tested, and the “activity change, negative = inhibition” value was -5.04% (inactive).
In the case of `N#Cc1c(SCc2c(Cl)cccc2Cl)nc(N)[nH]c1=S`, the Potency is reported as 19 µM (active).
`CCCc1ccc(-c2c(C)sc(NC(=O)c3ccnn3C)c2C#N)cc1` was tested, and the Potency was 23.9 µM (active).
For `COc1cccc(CNC(=O)CCCC(=O)NC(C)CCc2ccccc2)c1` (stereo not drawn), the “activity change, negative = inhibition” value was -4.18% (inactive).
`O=C(CSc1nnc(NC(=O)c2cccc(Br)c2)s1)NCC1CCCO1` (stereo not drawn) was tested, and the “activity change, negative = inhibition” value was -5.53% (inactive).
`N#Cc1cccc(NC(=O)COC(=O)c2cc(S(=O)(=O)Nc3ccccc3Cl)ccc2O)c1` was tested, and the Potency was 12 µM (active).
`O=C1NC(=O)/C(=C/c2ccccc2Oc2ccc(Cl)cc2)S1` was tested, and the “activity change, negative = inhibition” value was -8.27% (inactive).
With `COC(=O)c1cc(-c2c[nH]c3ccccc23)n[nH]1` the “activity change, negative = inhibition” value was -11.6% (inactive).
With `N/C(=N\OC(=O)Nc1ccccc1)c1cccc(C(F)(F)F)c1` the “activity change, negative = inhibition” value was -6.25% (inactive).
`O=C(Nc1cccc(Cl)c1)Nc1ccc(Br)cc1F` was tested, and the Potency was 21.3 µM (active).
In the case of `O=C(Nc1ccc(Cl)c(Cl)c1)c1cccc(S(=O)(=O)NCc2cccnc2)c1`, the Potency is reported as 13.5 µM (active).
For `COc1ccc(NC(=O)c2ccc3ccccc3n2)cc1S(=O)(=O)Nc1ccccc1Cl`, the “activity change, negative = inhibition” value was -2.39% (inactive).
In the case of `CCN(CC)c1ccc2nc3ccccc3[n+](CC)c2c1`, the Potency is reported as 13.5 µM (active).
With `Cc1ccc(S(=O)(=O)Oc2ccc(/C=C(/NC(=O)c3ccccc3)C(=O)Nc3ccccc3)cc2)cc1` the “activity change, negative = inhibition” value was -1.41% (inactive).
In the case of `Cc1nn(-c2ccccc2)c(C)c1NC(=O)COc1ccc(Br)cc1Cl`, the Potency is reported as 23.9 µM (active).
In the case of `COCC(C)NC(=O)C1c2ccccc2Oc2ccccc21` (stereo not drawn), the “activity change, negative = inhibition” value is reported as -5.99% (inactive).
For `O=C(c1ccc(Cl)c(S(=O)(=O)N2CCCCC2)c1)N1CCCC1`, the “activity change, negative = inhibition” value was -7.26% (inactive).
For `N#Cc1ccc(C(=O)Nc2nc(-c3cccs3)c(C(=O)C(F)(F)F)s2)cc1`, the Potency was 6.01 µM (active).
In the case of `O=C(CCc1ccccc1)N1CCN(Cc2ccc(F)cc2Cl)CC1`, the “activity change, negative = inhibition” value is reported as -12.8% (inactive).
With `O=C(CSc1nnc(-c2ccncc2)n1Cc1ccco1)Nc1nc(-c2ccccc2)cs1` the Potency was 21.3 µM (active).
With `CCNC(=O)c1ccccc1NC(=O)C1CC(=O)N(C(C)C)C1` (stereo not drawn) the “activity change, negative = inhibition” value was -3.43% (inactive).
In the case of `COc1ccc(C(=O)Nc2ccc(Cl)c(S(=O)(=O)Nc3ccccc3OC)c2)cc1`, the Potency is reported as 12 µM (active).
In the case of `O=C(Nc1ccncc1)Nc1cc(Cl)ccc1Cl`, the “activity change, negative = inhibition” value is reported as -11.4% (inactive).
With `COc1ccc(CNC(=O)C(C)OC(=O)c2cccs2)cc1` (stereo not drawn) the “activity change, negative = inhibition” value was 0.0864% (inactive).
For `COCc1c(C(=O)Nc2cccc(S(=O)(=O)N3CCCCC3)c2)oc2ccccc12`, the “activity change, negative = inhibition” value was -16.5% (inactive).
With `COc1ccc(NC(=S)N(CCCN2CCOCC2)C(C)c2cc3cccc(OC)c3o2)cc1` (stereo not drawn) the “activity change, negative = inhibition” value was 0.0576% (inactive).
For `C(=N\N1CCN(Cc2cccc3ccccc23)CC1)/c1cccnc1`, the “activity change, negative = inhibition” value was -9.51% (inactive).
With `COc1ccccc1CNC(=O)CSc1nc(N)c(C#N)c(-c2cccs2)c1C#N` the Potency was 37.9 µM (active).
In the case of `O=C(NCCCN1CCOCC1)c1ccc2c(c1)N(Cc1ccc(Cl)cc1)C(=O)c1ccccc1S2=O` (stereo not drawn), the “activity change, negative = inhibition” value is reported as -1.04% (inactive).
`O=C1C=C(c2ccc(Cl)c(C(F)(F)F)c2)C[C@@H](c2ccc(Cl)cc2)C1` was tested, and the “activity change, negative = inhibition” value was -9.56% (inactive).
`CCc1nnc(NS(=O)(=O)c2ccc(NC(=O)COc3ccc4ccccc4c3)cc2)s1` was tested, and the “activity change, negative = inhibition” value was -8.82% (inactive).
For `CCN(C(=O)CSc1nnc(-c2ccccc2)o1)c1c(N)n(Cc2ccccc2)c(=O)[nH]c1=O`, the “activity change, negative = inhibition” value was -5.21% (inactive).
`CC1CC(=O)N(c2ccc(C(C)C)cc2)C(=O)C1` was tested, and the “activity change, negative = inhibition” value was -1.5% (inactive).
With `COc1ccccc1C(=O)NCCC(=O)Nc1ccc(OC(F)(F)F)cc1` the “activity change, negative = inhibition” value was -14.9% (inactive).
`O=[N+]([O-])c1cccc(S(=O)(=O)Nc2nc3ccccc3nc2Nc2cccc(S(=O)(=O)N3CCCCC3)c2)c1` was tested, and the Potency was 12 µM (active).
With `Cc1ccc(NS(=O)(=O)c2cc(C(=O)Nc3cccc([N+](=O)[O-])c3)ccc2C)cc1` the Potency was 21.3 µM (active).
For `CCN(CC)C(=O)Cn1c(=O)n(-c2ccccc2)c(=O)c2sccc21`, the “activity change, negative = inhibition” value was -6.22% (inactive).
`Cc1cc(C)c(C2=NOC3C4CCC(C4)C23)c(C)c1` (stereo not drawn) was tested, and the “activity change, negative = inhibition” value was -7.2% (inactive).
With `CCSc1ccc(C(=O)Nc2ccc(Br)cn2)cc1[N+](=O)[O-]` the “activity change, negative = inhibition” value was -1.87% (inactive).
